In PubChem BioAssay (NCATS) one finds Potency and outcome data, which are given here for 35 molecules.

“And” between values parts separate entries of the source, which are not always exact repeats. Identical values can stand only once. Records with an inconclusive call do not appear. Some compounds were tested as several samples or in several runs, with calls that do not always agree. The source made the active and inactive calls. Unless noted, calls follow the shape of the dose curve; as a rule, active = well fitted curve in the direction sought with a large enough effect; inconclusive = small, poorly fitted or top-dose-only effect, or another doubt; inactive = no such curve, though single readings can be large; an effect the other way counts as inactive or inconclusive.

The target in experiment [1] is Atrial natriuretic peptide receptor 1 (Homo sapiens) (UniProt P16066). Put plainly: Natriuretic polypeptide receptor (hNpr1) antagonism - Pilot screen (AID 1347049; calls by dose curve;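 also: HEK293 cells with hNpr1 and GloSensor cGMP luciferase stimulated by 0.1 nM hNppA; agonist-evoked cGMP luminescence read 20 min after hNppA addition; series mostly up to about 58 µM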). The gist of the method: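 Cells expressing receptor plus cGMP biosensor are seeded and incubated overnight at 37C, then loaded with GloSensor reagent (2% final) at room temperature for 2 h. Library compounds go on for 30 min. A pre-read precedes agonist (hNppA, 0.1 nM final) and a 20-min readout.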
Atrial natriuretic peptide receptor 1 (Homo sapiens), sequence (P16066 whole entry, looked up): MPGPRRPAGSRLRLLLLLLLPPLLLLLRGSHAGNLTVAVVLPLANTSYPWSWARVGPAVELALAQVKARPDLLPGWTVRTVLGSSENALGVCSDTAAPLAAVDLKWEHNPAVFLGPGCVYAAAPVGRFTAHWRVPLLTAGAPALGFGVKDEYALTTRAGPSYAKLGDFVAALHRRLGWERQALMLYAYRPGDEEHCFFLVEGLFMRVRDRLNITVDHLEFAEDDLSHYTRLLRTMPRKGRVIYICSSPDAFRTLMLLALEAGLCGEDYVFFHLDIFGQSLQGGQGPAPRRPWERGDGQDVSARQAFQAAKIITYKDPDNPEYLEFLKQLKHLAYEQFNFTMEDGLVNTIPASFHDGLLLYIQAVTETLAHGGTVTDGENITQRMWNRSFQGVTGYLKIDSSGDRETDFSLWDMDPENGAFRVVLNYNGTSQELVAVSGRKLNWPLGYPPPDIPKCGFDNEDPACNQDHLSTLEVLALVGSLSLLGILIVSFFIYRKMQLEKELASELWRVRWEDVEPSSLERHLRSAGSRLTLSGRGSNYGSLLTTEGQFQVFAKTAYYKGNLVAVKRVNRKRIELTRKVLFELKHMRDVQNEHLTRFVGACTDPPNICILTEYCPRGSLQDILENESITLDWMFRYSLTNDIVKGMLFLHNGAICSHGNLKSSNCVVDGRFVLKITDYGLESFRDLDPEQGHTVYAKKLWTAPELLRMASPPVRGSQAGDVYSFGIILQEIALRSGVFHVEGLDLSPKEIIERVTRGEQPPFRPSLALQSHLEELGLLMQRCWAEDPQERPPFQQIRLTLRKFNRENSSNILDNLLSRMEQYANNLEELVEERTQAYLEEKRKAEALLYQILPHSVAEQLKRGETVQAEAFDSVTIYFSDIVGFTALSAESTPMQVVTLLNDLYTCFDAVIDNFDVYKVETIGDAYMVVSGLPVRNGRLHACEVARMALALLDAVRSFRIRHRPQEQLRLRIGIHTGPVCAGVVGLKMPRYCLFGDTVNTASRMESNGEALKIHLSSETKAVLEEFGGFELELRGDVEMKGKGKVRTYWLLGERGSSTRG

For experiment [2], the target named is Atrial natriuretic peptide receptor 2 (Homo sapiens) (UniProt P20594). Description: Natriuretic polypeptide receptor (hNpr2) antagonism - Pilot subtype selectivity assay (AID 1347050; calls by dose curve; also: potency is read from the fitted curve at half-maximal effect). Summed up: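 Read-out: GloSensor luminescence (CCD imager), baseline vs post-stimulation. HEK293 cells expressing hNpr2; compounds pre-incubated 30-50 min at ambient temperature; hNppC 1 nM final, 20 min.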
Atrial natriuretic peptide receptor 2 (Homo sapiens), sequence (P20594 whole entry, looked up): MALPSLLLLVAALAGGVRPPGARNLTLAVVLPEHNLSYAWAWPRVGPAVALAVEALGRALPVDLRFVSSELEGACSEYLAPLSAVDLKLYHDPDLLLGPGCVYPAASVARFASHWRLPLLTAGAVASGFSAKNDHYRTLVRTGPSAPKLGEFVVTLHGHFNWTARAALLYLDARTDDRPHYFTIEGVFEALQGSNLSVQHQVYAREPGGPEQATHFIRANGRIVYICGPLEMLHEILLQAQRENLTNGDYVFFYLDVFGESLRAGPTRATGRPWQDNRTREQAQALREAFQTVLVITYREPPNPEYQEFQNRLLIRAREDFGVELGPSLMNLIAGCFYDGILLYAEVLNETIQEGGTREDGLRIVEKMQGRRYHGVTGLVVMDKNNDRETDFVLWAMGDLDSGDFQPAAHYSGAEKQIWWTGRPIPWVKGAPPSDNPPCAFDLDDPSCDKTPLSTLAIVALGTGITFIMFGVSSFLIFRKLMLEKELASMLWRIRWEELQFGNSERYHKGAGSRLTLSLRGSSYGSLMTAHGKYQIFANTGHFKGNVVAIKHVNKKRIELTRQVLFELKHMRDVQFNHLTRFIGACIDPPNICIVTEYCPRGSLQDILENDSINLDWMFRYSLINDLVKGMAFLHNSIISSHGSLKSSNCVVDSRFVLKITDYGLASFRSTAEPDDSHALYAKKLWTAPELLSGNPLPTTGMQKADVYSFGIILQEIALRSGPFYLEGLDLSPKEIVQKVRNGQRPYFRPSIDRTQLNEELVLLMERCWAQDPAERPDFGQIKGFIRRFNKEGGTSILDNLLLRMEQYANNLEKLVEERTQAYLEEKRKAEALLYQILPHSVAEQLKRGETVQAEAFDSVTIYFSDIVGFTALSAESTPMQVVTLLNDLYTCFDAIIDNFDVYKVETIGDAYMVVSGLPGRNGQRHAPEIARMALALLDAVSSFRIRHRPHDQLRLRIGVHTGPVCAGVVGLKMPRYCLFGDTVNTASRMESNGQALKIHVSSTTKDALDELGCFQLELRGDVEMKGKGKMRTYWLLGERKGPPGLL

Experiment [3] can be described thus: NS1 protein of Zika virus - qHTS assay to identify small molecule inhibitors in human HEK 293 cells (AID 1347053). Also: nearly all actives have a fitted effect of over 55% in size. Also: potency is read from the fitted curve at half-maximal effect. The gist of the method:
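Readout was TR-FRET using paired anti-NS1 antibodies after 24 h infection of HEK 293 cells with ZIKV MR766 (MOI = 0.5). Compound preceded virus by 1 h; reduced signal reflects lower NS1 expression.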
(In general: Quantitative high-throughput screening tests each substance at several concentrations.)

Experiment [4] deals with T1, Tyrosine-protein phosphatase non-receptor type substrate 1 (Homo sapiens) + Leukocyte surface antigen CD47 (Homo sapiens) (UniProt P78324+Q08722). Put plainly: CD47-SIRPalpha protein protein interaction - LANCE assay qHTS validation (AID 1347057; active = well fitted curve in the direction sought with a large enough effect in the signal ratio, with a control signal flat, not every such curve was filed as active; the % refers to the signal ratio; also: series mostly up to about 38 µM). Summed up: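 Inhibition of soluble CD47/SIRPalpha ectodomain association by titrated compounds, measured as 665/615 nm time-resolved FRET ratio after sequential 30 min room-temperature incubations.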
T1 sequence (P78324 whole entry, looked up, the tested form may be a part): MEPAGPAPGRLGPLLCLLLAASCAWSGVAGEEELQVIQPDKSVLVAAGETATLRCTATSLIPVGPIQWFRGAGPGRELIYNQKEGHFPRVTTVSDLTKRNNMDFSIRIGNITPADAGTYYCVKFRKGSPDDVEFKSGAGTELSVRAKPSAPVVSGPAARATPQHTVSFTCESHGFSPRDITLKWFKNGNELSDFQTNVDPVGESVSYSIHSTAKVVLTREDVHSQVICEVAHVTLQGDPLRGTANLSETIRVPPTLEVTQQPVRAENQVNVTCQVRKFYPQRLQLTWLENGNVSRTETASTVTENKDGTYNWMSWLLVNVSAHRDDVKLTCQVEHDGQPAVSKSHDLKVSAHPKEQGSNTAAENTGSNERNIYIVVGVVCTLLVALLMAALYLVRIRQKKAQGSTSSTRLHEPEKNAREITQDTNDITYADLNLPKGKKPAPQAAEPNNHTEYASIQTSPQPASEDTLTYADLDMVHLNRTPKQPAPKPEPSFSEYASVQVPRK
T1 sequence (Q08722 whole entry, looked up, the tested form may be a part): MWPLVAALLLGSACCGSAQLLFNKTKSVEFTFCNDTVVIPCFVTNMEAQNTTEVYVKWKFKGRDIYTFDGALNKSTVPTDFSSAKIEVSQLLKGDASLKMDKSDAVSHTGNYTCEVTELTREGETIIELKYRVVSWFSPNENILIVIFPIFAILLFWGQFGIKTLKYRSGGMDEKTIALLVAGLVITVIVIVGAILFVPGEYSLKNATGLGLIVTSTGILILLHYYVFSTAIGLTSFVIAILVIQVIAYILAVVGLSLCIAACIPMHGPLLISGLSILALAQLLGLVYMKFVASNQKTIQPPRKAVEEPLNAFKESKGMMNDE

Experiment [5] addresses T1, Tyrosine-protein phosphatase non-receptor type substrate 1 (Homo sapiens) + Leukocyte surface antigen CD47 (Homo sapiens). Put plainly: CD47-SIRPalpha protein protein interaction - Alpha assay qHTS validation (AID 1347059).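 Also: bead proximity luminescence from CD47 binding SIRPalpha after compound preincubation with SIRPalpha.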 The gist of the method: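 In PBS (pH 7.4) with 0.05% IGEPAL CA-630, compound is preincubated with biotin-Avi-SIRPalpha ectodomain before His-CD47 ectodomain and affinity beads are added. Light-protected room-temperature incubations; AlphaScreen readout.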

Experiment [6] concerns the target Parathyroid hormone/parathyroid hormone-related peptide receptor (Homo sapiens) (UniProt Q03431). Description: qHTS for PTHR1 Agonists: Optimization Screen against the NCGC LOPAC library (AID 1347079).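 Also: GloSensor cAMP luminescence in HEK-293 GP2 cells expressing human PTHR1 with IBMX.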 Summed up: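 Signal increase flags agonism. GP2 cells, derived from HEK-293, express human PTHR1 and a GloSensor cAMP construct.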
Experiment [7] in a line: qHTS of pediatric cancer cell lines to identify multiple opportunities for drug repurposing: Primary screen for TC32 cells (AID 1347089). Also: nearly all actives have a fitted effect of over 60% in size. Also: potency is read from the fitted curve at half-maximal effect. The gist of the method:
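In the primary qHTS, MIPE compounds were tested at 11 concentrations (0.78 nM to 46 µM) and NPC compounds at 8 (0.59 nM to 46 µM) on TC32 cells for 48 h. CellTiter-Glo luminescence gave viability.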

A short description of experiment [8]: qHTS of pediatric cancer cell lines to identify multiple opportunities for drug repurposing: Primary screen for DAOY cells (AID 1347090). Also: nearly all actives have a fitted effect of over 55% in size. Also: potency is read from the fitted curve at half-maximal effect. Summed up:
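Eight- or eleven-point concentration series, 48 h treatment at 37 degrees C in growth media; readout CellTiter-Glo luminescence. Potency and efficacy were taken from the concentration-response curves.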

Experiment [9] deals with T1, Tyrosine-protein phosphatase non-receptor type substrate 1 (Homo sapiens) + Leukocyte surface antigen CD47 (Homo sapiens). Description: CD47-SIRPalpha protein protein interaction - HTRF assay qHTS validation (AID 1347058; active = well fitted curve in the direction sought with a large enough effect in the signal ratio, not every such curve was filed as active; the % refers to the signal ratio; also: series mostly up to about 38 µM). Summed up:
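Soluble extracellular domains (6His-CD47, Avi-tag-biotinylated SIRPalpha) in PBS pH 7.4 with 0.05% IGEPAL CA-630. Compounds were preincubated 30 min at RT with CD47 and anti-His-Eu, then SIRPalpha and SAV-XL665 were added. TR-FRET 665/615 ratio.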
On the technique in general: Time-resolved FRET reads energy transfer from a long-lived donor to a nearby acceptor.

Parathyroid hormone/parathyroid hormone-related peptide receptor (Homo sapiens), sequence (Q03431 whole entry, looked up): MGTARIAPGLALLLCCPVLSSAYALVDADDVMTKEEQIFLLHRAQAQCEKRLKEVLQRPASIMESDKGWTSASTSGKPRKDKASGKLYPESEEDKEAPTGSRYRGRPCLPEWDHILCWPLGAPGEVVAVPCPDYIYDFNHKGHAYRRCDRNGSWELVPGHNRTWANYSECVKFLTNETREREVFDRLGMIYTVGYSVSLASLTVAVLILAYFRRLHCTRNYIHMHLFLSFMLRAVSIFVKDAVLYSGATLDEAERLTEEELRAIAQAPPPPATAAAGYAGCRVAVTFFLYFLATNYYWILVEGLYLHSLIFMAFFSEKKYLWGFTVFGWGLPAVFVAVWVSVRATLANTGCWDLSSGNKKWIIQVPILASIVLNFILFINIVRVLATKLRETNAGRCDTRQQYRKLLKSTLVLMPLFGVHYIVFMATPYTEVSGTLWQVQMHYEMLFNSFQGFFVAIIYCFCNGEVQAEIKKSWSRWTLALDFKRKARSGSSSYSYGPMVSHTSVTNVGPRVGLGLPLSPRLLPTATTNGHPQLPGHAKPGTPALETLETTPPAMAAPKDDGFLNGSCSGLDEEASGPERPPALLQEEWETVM

For `CC(C)C(=O)Nc1ccc([N+](=O)[O-])c(C(F)(F)F)c1`, the Potency entry in experiment [1], in experiment [2], in experiment [3], in experiment [5], in experiment [6] and in experiment [7] was “inactive” in each case. Also, in experiment [4], the outcome was inactive. Further, the Potency in [8] is 4690 nM (active).

In the case of `CC1COc2c(N3CCN(C)CC3)c(F)cc3c(=O)c(C(=O)O)cn1c23` (centres undefined), the Potency entry in experiment [2], in [3], in experiment [6], in experiment [7] and in [8] was “inactive” each time.

`CN(C)C(=N)N=C(N)N`: the Potency entry in experiment [3], in experiment [7] and in experiment [8] was “inactive” in each case.

Regarding `COc1ccc(CCN(C)CCCC(C#N)(c2ccc(OC)c(OC)c2)C(C)C)cc1OC` (centres undefined), the Potency entry in [3], in experiment [6], in experiment [7] and in experiment [8] was “inactive” in each case.

`O=C1Cc2cc(CCN3CCN(c4nsc5ccccc45)CC3)c(Cl)cc2N1`: the Potency entry in experiment [1], in experiment [3], in [5], in experiment [6], in experiment [7] and in experiment [8] was “inactive” throughout. Further, the outcome in experiment [4] and in experiment [9] was inactive.

In the case of `CC[C@@]1(O)C(=O)OCc2c1cc1n(c2=O)Cc2cc3c(CN(C)C)c(O)ccc3nc2-1`, the Potency entry in experiment [3] is “inactive and 41.8 nM (active)”; in [7], 26.4 nM (active) and 131 nM (active); in experiment [8] it was 53.1 nM (active) and 296 nM (active).

In the case of `Cn1ccc2cc3c(cc21)CCN3C(=O)Nc1cccnc1`, the Potency entry in [3], in experiment [5], in [6], in experiment [7] and in [8] was “inactive” throughout. The result in [4] and in experiment [9] was inactive.

Consider `Cn1c(=O)c2c(ncn2C)n(C)c1=O`, for which the Potency result in experiment [2], in experiment [3], in [6], in [7] and in [8] was “inactive” in each case.

In the case of `Clc1ccccc1C(c1ccccc1)(c1ccccc1)n1ccnc1`, the Potency entry in experiment [1], in experiment [2], in [3], in [5], in experiment [6] and in [7] was “inactive” in each case. Also, in experiment [8], the Potency entry was “inactive”. Besides, the outcome in experiment [4] and in experiment [9] was inactive.

As to `CN1CCN(CCCN2c3ccccc3Sc3ccc(Cl)cc32)CC1`, the Potency result in [1], in [6] and in experiment [7] was “inactive” throughout. Moreover, the Potency in experiment [2] is 18.5 µM (active); in [3], 23.5 µM (active) and inactive. Also, the outcome in experiment [4] and in [9] was inactive.

In the case of `CC#C[C@]1(O)CC[C@H]2[C@@H]3CCC4=CC(=O)CCC4=C3[C@@H](c3ccc(N(C)C)cc3)C[C@@]21C`, the Potency result in experiment [3] and in experiment [6] was “inactive” in each case. In experiment [4], the result was inactive. Also, the Potency in experiment [8] is 469 nM (active).

Take `COc1cc2nc(N(C)CCCNC(=O)C3CCCO3)nc(N)c2cc1OC` (centres undefined): the Potency result in experiment [2], in [3], in experiment [5], in [6], in experiment [7] and in experiment [8] was “inactive” in each case. The result in experiment [4] and in experiment [9] was inactive.

Regarding `CC[N+](CC)(CC)CCOc1cccc(OCC[N+](CC)(CC)CC)c1OCC[N+](CC)(CC)CC`, the Potency entry in experiment [1], in experiment [2], in experiment [3], in [6], in [7] and in experiment [8] was “inactive” throughout.

For `Cc1cn([C@H]2C[C@H](N=[N+]=[N-])[C@@H](CO)O2)c(=O)[nH]c1=O`, the Potency entry in experiment [2], in experiment [3], in [6], in [7] and in [8] was “inactive” throughout.

Turning to `C[C@@H]1CC(=O)NN=C1c1ccc(NN=C(C#N)C#N)cc1`, the Potency entry in [3] is “inactive and 14.8 µM (active)”; in experiment [8], 26600 nM (active). In [7], the Potency result is “inactive”.

Turning to `CN(C)CCCN1c2ccccc2CCc2ccc(Cl)cc21`, in experiment [2], the Potency was 7.36 µM (active). Further, the Potency result in experiment [3], in experiment [6] and in [7] was “inactive” throughout.

In the case of `CC(C(=O)O)c1cccc(C(=O)c2ccccc2)c1` (centres undefined), the Potency entry in [2], in experiment [3], in experiment [6], in experiment [7] and in experiment [8] was “inactive” each time.

As to `CS(=O)(=O)Nc1ccc([N+](=O)[O-])cc1Oc1ccccc1`, the Potency entry in experiment [1], in [2], in [3], in [6], in experiment [7] and in experiment [8] was “inactive” each time.

Take `CC1(CN2CCC(n3c(=O)[nH]c4ccccc43)CC2)OCc2ccccc2-n2cccc21` (centres undefined): the Potency result in experiment [3], in experiment [7] and in [8] was “inactive” throughout.

For the molecule `Clc1ccc(C(c2ccccc2Cl)C(Cl)Cl)cc1` (centres undefined), the Potency result in experiment [1], in experiment [2], in [5], in experiment [6], in experiment [7] and in [8] was “inactive” throughout. Further, the Potency result in experiment [3] was “inactive and 18.7 µM (active)”. For the same molecule, in [4], the result was inactive.

In the case of `Cc1cnc(C(=O)NCCc2ccc(S(=O)(=O)NC(=O)NC3CCCCC3)cc2)cn1`, the Potency result in experiment [1], in experiment [2], in experiment [3], in experiment [6], in [7] and in experiment [8] was “inactive” throughout.

In the case of `Clc1ccc2nsnc2c1NC1=NCCN1`, the Potency entry in experiment [2], in experiment [3], in [6], in experiment [7] and in [8] was “inactive” in each case.

Regarding `CS(=O)(=O)CCNCc1ccc(-c2ccc3ncnc(Nc4ccc(OCc5cccc(F)c5)c(Cl)c4)c3c2)o1`, the Potency entry in [3] and in experiment [7] was “inactive” in each case. Besides, the Potency in [8] was 235 nM (active).

Turning to `OCCN1CCN(CCCN2c3ccccc3Sc3ccc(C(F)(F)F)cc32)CC1`, the Potency result in [2], in experiment [5], in [6], in [7] and in experiment [8] was “inactive” throughout. For the same molecule, the Potency in experiment [3] was 16.6 µM (active) and inactive. The result in experiment [4] and in [9] was inactive.

On to `CC1(C)O[C@H]2CC(=O)OC[C@]23[C@H]2CC[C@@]4(C)[C@H](c5ccoc5)OC(=O)[C@H]5O[C@]54[C@]2(C)C(=O)C[C@@H]13`, for which the Potency result in [3], in experiment [7] and in [8] was “inactive” each time.

For `CC(=O)OCC(CCn1cnc2cnc(N)nc21)COC(C)=O`, the Potency entry in [3], in experiment [5], in [7] and in [8] was “inactive” each time. Moreover, the result in [4] and in [9] was inactive.

As for `Cc1ccc(-c2cc(C(F)(F)F)nn2-c2ccc(S(N)(=O)=O)cc2)cc1`, the Potency entry in [3], in experiment [5], in experiment [7] and in experiment [8] was “inactive” throughout. Also, the result in [4] was inactive.

`Nc1nnc(-c2cccc(Cl)c2Cl)c(N)n1`: the Potency result in experiment [3], in [5], in experiment [6], in experiment [7] and in [8] was “inactive” in each case. In addition, the outcome in experiment [4] and in experiment [9] was inactive.

Consider `COc1cc2nc(N3CCN(C(=O)C4COc5ccccc5O4)CC3)nc(N)c2cc1OC` (centres undefined), for which the Potency result in experiment [2], in experiment [3], in experiment [5], in experiment [6], in experiment [7] and in experiment [8] was “inactive” throughout. The result in experiment [4] and in experiment [9] was inactive.

With `CCOC(=O)Nc1ccc(NCc2ccc(F)cc2)nc1N`, the Potency result in [2], in [3], in [5], in experiment [6], in [7] and in [8] was “inactive” in each case. The result in experiment [4] was inactive.

In the case of `Clc1ccc2c(c1)C(N1CCNCC1)=Nc1ccccc1O2`, in experiment [2], the Potency was 8.26 µM (active). The Potency entry in experiment [3], in experiment [5], in experiment [6], in experiment [7] and in experiment [8] was “inactive” each time. In addition, the result in experiment [4] and in experiment [9] was inactive.

Consider `CN(Cc1cnc2nc(N)nc(N)c2n1)c1ccc(C(=O)N[C@@H](CCC(=O)O)C(=O)O)cc1`, for which the Potency result in experiment [1], in experiment [2], in experiment [3], in [5] and in [6] was “inactive” throughout. For the same molecule, the outcome in [4] was inactive. In addition, the Potency is 6.6 nM (active) in experiment [7] and 26.6 nM (active) in experiment [8].

As for `CN1CCC(=C2c3ccccc3CC(=O)c3sccc32)CC1`, the Potency result in [1], in experiment [3], in experiment [5], in experiment [6] and in experiment [7] was “inactive” in each case. For the same molecule, the result in experiment [4] and in experiment [9] was inactive.

Regarding `CN(CCOc1ccc(NS(C)(=O)=O)cc1)CCc1ccc(NS(C)(=O)=O)cc1`, the Potency result in experiment [3], in experiment [5], in experiment [7] and in experiment [8] was “inactive” in each case. The outcome in experiment [4] and in experiment [9] was inactive.

Turning to `CC(C)(C)C(=O)Oc1ccc(S(=O)(=O)Nc2ccccc2C(=O)NCC(=O)O)cc1`, the Potency entry in experiment [3], in experiment [5], in experiment [7] and in experiment [8] was “inactive” throughout. The result in experiment [4] and in experiment [9] was inactive.
